Source: PubChem BioAssay
sEH activator = increases human soluble epoxide hydrolase activity. P34913. purified human sEH enzymatic activity, activator screen. activation, % at 2 µM. 0.04% of 91,000 active; in the data active means activation above about 37%
PostGolgi yeast = growth inhibition of a yeast mutant, post-Golgi transport screen; 0.9% of 98,000 active; AID 739; inhibition, % at 10 µM; post-Golgi transport phenotypic cell assay;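 further: yeast cells grown in 1536-well plates; yeast grown about 18 h at 30C before absorbance read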
sEH inhibitor = inhibitors of human soluble epoxide hydrolase. P34913. recombinant human sEH enzymatic activity assay. inhibition, % at 2 µM. 0.34% of 91,000 active; in the data active means inhibition above about 80%
PostGolgi ctrl = growth of the yeast control strain, post-Golgi counter-screen | efflux-deficient yeast background strain, growth absorbance A615, 16 h | inhibition, % at 10 µM | 5% of 98,000 active
Cav3 T inh = inhibitors of human Cav3.2 T-type calcium channel. O95180. Cav3.2-expressing cells, Fluo-4 calcium fluorescence FDSS; active compounds read low. B-score at 10 µM. 4% of 100,000 active. AID 449739;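 active means single-dose well whose peak fluorescence ratio is a statistical outlier from its plate by either plate-standardised score or position-corrected B-score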
An asterisk follows results filed as active. Only some compounds are listed: those with a hit (about 7.8% of all), similar ones and a draw of the others. Unless noted, no stated cut-off is given here; in the data, active means inhibition above about 30%; inactive means the rest.

Screening O=C(CN(C(=O)Cn1nnc(-c2ccccc2F)n1)c1cccc2c1CCCC2)NCc1ccccc1 returned sEH activator -67, PostGolgi yeast 1, sEH inhibitor 66, PostGolgi ctrl 18 and Cav3 T inh -6.1*.
O=C(NCCc1ccc(Cl)cc1)C1CCN(S(=O)(=O)N2CCCCC2)CC1 was read as PostGolgi yeast -5, PostGolgi ctrl 2 and Cav3 T inh -0.007.
O/N=C/c1cc(Br)cc(Br)c1OCc1ccccc1 was read as sEH activator 2, PostGolgi yeast 3, sEH inhibitor 0, PostGolgi ctrl 58* and Cav3 T inh -0.48.
CCOC(=O)c1c(C)oc2c1cc(O)c1ccccc12 was read as sEH activator 10, PostGolgi yeast -6, sEH inhibitor -9, PostGolgi ctrl 39* and Cav3 T inh 0.48.
For COc1ccc(NC(=O)CC2C(=O)N(c3cccc(OC)c3)C(=O)N2CCC(C)C)cc1 (centres undefined) the results were sEH activator 8, PostGolgi yeast 6, sEH inhibitor -8, PostGolgi ctrl 5 and Cav3 T inh -0.61.
For CCNC(=O)CCCOc1ccc(Cl)cc1Cl the results were sEH activator 3, PostGolgi yeast -2, sEH inhibitor -2, PostGolgi ctrl 36* and Cav3 T inh 0.16.
Screening O=C(Nc1ccccc1N1CCN(C(=O)c2ccc(Cl)cc2)CC1)c1ccc2c(c1)OCO2 returned sEH activator 7, PostGolgi yeast -5, sEH inhibitor -8, PostGolgi ctrl 20 and Cav3 T inh -1.4.
For C[N+]1(C)CCCC(OC(=O)C(O)(c2ccccc2)c2ccccc2)C1 (centres undefined) the results were Cav3 T inh -4.5*.
COc1ccc(O)c(CN2CCN(C/C=C/c3ccccc3)CC2)c1 was read as PostGolgi yeast 42*, PostGolgi ctrl 34* and Cav3 T inh -0.27.
For Nc1cc(-c2ccc(Br)cc2)nn1S(=O)(=O)c1cccc2nsnc12 the results were PostGolgi yeast 44* and PostGolgi ctrl 83*.
Screening Cc1ccc(C)c(NC(=O)C2C3CCCC2C3c2ccccc2)c1 (centres undefined) returned sEH activator 0, PostGolgi yeast 1, sEH inhibitor 3, PostGolgi ctrl 20 and Cav3 T inh -0.52.
For CC(C(=O)N1c2ccccc2Sc2ccccc21)n1nnc(-c2cccs2)n1 (centres undefined) the results were sEH activator -2, PostGolgi yeast 5, sEH inhibitor 2, PostGolgi ctrl 32* and Cav3 T inh -7*.
Screening CS(=O)(=O)c1nc(-c2ccco2)cc(C(F)(F)F)n1 returned sEH activator 8, PostGolgi yeast 0, sEH inhibitor -7, PostGolgi ctrl 48* and Cav3 T inh 0.28.
`CCN(CC)C(=O)c1cnn(-c2ccccc2)c1NC(=O)c1ccccc1F` gave sEH activator -13, sEH inhibitor 13 and Cav3 T inh 0.83.
For O=C1CC(c2ccccc2)Cc2nc(N3CCc4ccccc4C3)ncc21 (centres undefined) the results were sEH activator -1, PostGolgi yeast 5, sEH inhibitor 0, PostGolgi ctrl 46* and Cav3 T inh -6.2*.
Cc1cc(N=Cc2cc(Cl)ccc2O)no1 was read as sEH activator 6, PostGolgi yeast -8, sEH inhibitor -4, PostGolgi ctrl 10 and Cav3 T inh 0.29.
COc1ccc(C(=O)Nc2ccccc2N2CCN(C(=O)C(C)C)CC2)cc1Cl was read as sEH activator -2, PostGolgi yeast 3, sEH inhibitor 7, PostGolgi ctrl 15 and Cav3 T inh -0.38.
O=S(=O)(Cc1cc(Sc2ccc(Cl)cc2)nc(-c2ccccc2)n1)c1ccccc1 was read as sEH activator 9, PostGolgi yeast -4, sEH inhibitor -10, PostGolgi ctrl -7 and Cav3 T inh -4*.
For CN(C)CCNC(=O)C(C(=O)c1ccc(F)cc1)n1ccccc1=O (centres undefined) the results were sEH activator 1, PostGolgi yeast 4, sEH inhibitor -1, PostGolgi ctrl 6 and Cav3 T inh -0.024.
Screening CCCn1c(SCC(=O)NCc2ccccc2)nnc1-c1ccncc1 returned sEH activator 2, PostGolgi yeast 19, sEH inhibitor -1, PostGolgi ctrl -11 and Cav3 T inh -0.16.
Screening CN1/C(=C\C=Nc2ccc3ccccc3c2)C(C)(C)c2ccccc21 returned sEH activator -7, PostGolgi yeast 11, sEH inhibitor 5, PostGolgi ctrl 20 and Cav3 T inh -9.4*.
`CCOc1cccc(N2C(=O)CC(NCc3ccc(S(N)(=O)=O)cc3)C2=O)c1` (centres undefined) gave sEH activator 13, PostGolgi yeast -7, sEH inhibitor -13, PostGolgi ctrl -2 and Cav3 T inh -0.34.
